Test results published in PubChem BioAssay AID720518 (National Center for Advancing Translational Sciences (NCATS), 2013).
Results filed as inconclusive are left out. Unmarked numbers belong to inactive results. The call rests on the fitted dose curve.

Assay: qHTS for Inhibitors of Cell Surface uPA Generation: Wild-type Protective Antigen (WT-PrAg) Counterscreen for Cherry-picked Compounds; further: 0% is about no effect
Settings: cells, WT protective antigen toxicity counterscreen; series mostly up to 115 µM; activity (protection): at the top concentration

| Structure (SMILES) | activity (protection) |
| --- | --- |
| O=C1c2ccccc2[C@@H]2C[C@H](NC34CC5CC(CC(C5)C3)C4)[C@@H](O)CCN12 | -1.03% |
| Cc1ccc(S(=O)(=O)N2CCC(C(=O)OC(C)C(=O)NC3CCCCC3C)CC2)cc1 (centres undefined) | 0.942% |
| CC(=O)NCCc1cnc[nH]1 | -0.521% |
| Cc1cc(C)n(C(=O)c2cccc([N+](=O)[O-])c2)n1 | -1.85% |
| COc1ccc(C(=O)N[C@H](C(=O)NCc2cccs2)C(C)C)cc1 | -0.821% |
| CCS(=O)(=O)N1CCC(C(=O)NCc2ccc(OC)cc2OC)CC1 | 0.322% |
| CN(CCO)c1ccc(C(C(=O)c2ccccc2)c2ccc(N(C)CCO)cc2)cc1 | -1.8% |
| CC1CC(C)CN(CCCNC(=O)CN2C(=O)CSc3ccc(S(=O)(=O)N4CCOCC4)cc32)C1 (centres undefined) | 0.935% |
| COc1ccc(CN2CCN(Cc3ccc(C(F)(F)F)cc3)CC2)cc1 | -1.82% |
| O=C(NC1CCCC1)c1nc2c(nnn2Cc2ccccc2Cl)c(=O)[nH]1 | -1.28% |
| Cc1ccc(S(=O)(=O)N2CCN(C(=O)c3n[nH]c(=O)c4ccccc34)CC2)cc1 | -0.765% |
| COc1ccc(/C=C/C(=O)Nc2ccccc2Cl)cc1S(=O)(=O)N1CCOCC1 | -0.626% |
| O=C(COc1ccc(C(=S)N2CCOCC2)cc1)N1CCOCC1 | 0.626% |
| CCC1(C)NC(=O)N(CC(=O)Nc2sc3c(c2C(N)=O)CCC3)C1=O (centres undefined) | 6.41% |
| CCCCOc1ccc(S(=O)(=O)N2CCCCC2)cc1 | -0.111% |
| CCOc1cc(/C=N/Nc2cc(C)nc3ccc(C)cc23)ccc1O | -0.441% |
| C=C1C(=O)[C@@]23[C@H](O)C[C@@H]4C(C)(C)CC[C@H](O)[C@]4(C)[C@@H]2C[C@H](O)[C@@H]1[C@H]3O | -0.321% |
| CCCCCCCCCOC(=O)C1N2C(=O)[C@@H](NC(=O)COc3ccccc3)[C@H]2SC1(C)C (some centres undefined) | -2.25% |
| CCN(c1ccc(OC)cc1)S(=O)(=O)c1ccc2c(c1)NC(=O)CS2 | -1.04% |
| O=C(COC(=O)c1cccc([N+](=O)[O-])c1)NNC(=O)c1cccs1 | 0.0086% |

| Structure (SMILES) | activity (protection) |
| --- | --- |
| Cc1cccc(C(=O)NC2CCN(CC(=O)N3CCOCC3)CC2)c1 | -0.973% |
| Cc1cccc(NC(=O)c2cc3c(=O)n4ccccc4nc3s2)c1 | 0.263% |
| O=C1NC(CCc2ccccc2)C(=O)N1Cc1ccccc1Cl (centres undefined) | 4.02% |
| Cc1nc(SCC(=O)NCCN2C(=O)CSC2=O)nc(C)c1C | -0.753% |
| COc1ccc(C(=O)NNC(=O)Cc2ccc(Cl)cc2)cc1 | 1.34% |
| Cc1ccc(N2C(=O)c3ccccc3C2(O)c2ccccc2)cc1 (centres undefined) | -0.943% |
| Cc1cc(C)c(S(=O)(=O)N2CCCOC2CNC(=O)C(=O)NCc2cccs2)c(C)c1 (centres undefined) | -0.312% |
| C[C@H](O)[C@@H]1C(=O)N2CCc3ccc(-c4cccc(F)c4)cc3[C@@H]2C[C@@H]1N(C)C(=O)C(C)(C)C | -2.29% |
| CSc1nc(N)nc2c1ncn2CC(=O)NCC1CCCO1 (centres undefined) | 0.724% |
| CN(/N=C/c1cc(Cl)cc(Cl)c1O)C(=S)NC(C)(C)C | -2.11% |
| CC(Sc1nnc2ccccn12)C(=O)NCc1ccc2c(c1)OCO2 (centres undefined) | 0.198% |
| CCN(CC)S(=O)(=O)c1cc(NC(=O)COC(=O)C2CCC2)ccc1C | 0.3% |
| O=C(Cc1ccc(Cl)cc1)NC(=S)Nc1ccccc1O | 2.16% |
| C[C@@H](CSc1ccccc1)CN1CC[C@H](O)CCC1=O | 0.0232% |
| COc1ccc(C2=NS(=O)(=O)N(C)C(C(=O)NCc3ccccn3)=C2)cc1 | -1.14% |
| CC1(C(=O)OCC(=O)Nc2ccc(Cl)cn2)CC1(Cl)Cl (centres undefined) | 5.25% |
| COc1cccc(C(=O)Cn2c(NCCCO)nc3ccccc32)c1 | -0.884% |
| Cc1cccc(NC(=O)C2CCCN(S(=O)(=O)c3ccc4[nH]c(=O)ccc4c3)C2)c1 (centres undefined) | -1.13% |
| CC(C)CCN1C(=O)c2ccc(-c3nc4ccccc4c(=O)o3)cc2C1=O | -0.862% |
